# In the library only some 2.2% were active in any assay of this set; here they are far more common.
# HSP90 inh: blocks HSP90-mediated luciferase refolding in reticulocyte lysate | Rabbit reticulocyte lysate, luciferase refolding luminescence, 3 h | inhibition, % at 5.6 µM | 290,000 compounds, 0.91% hits | AID 1789;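 active = inhibition above the screen-wide mean plus 3 SD, computed separately per campaign, cut at about 16% in these data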;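 also: 0% = DMSO wells and 100% = 60 µM geldanamycin wells; inhibitors lower the luminescence because luciferase stays unfolded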
# TWEAK Fn14 block: inhibitors of TWEAK-Fn14 interaction signaling | TWEAK-stimulated Fn14 reporter cells, luciferase luminescence, 8 h | inhibition, % at 10 µM | 360,000 compounds, 2% hits; in the data active = inhibition above about 50%
# LGR2 inh: inhibitors of bursicon-induced Drosophila LGR2 receptor cAMP signaling. 380,000 compounds, 0.35% hits. inhibition, % at 9.99 µM. HEK293 LGR2, CRE-luciferase, bursicon-stimulated, 4 h. AID 720647;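 active = drop in luminescence signal, shown as inhibition above about 50% in the replicate tests, limit read from the data, passing the limit was not always enough; inconclusive = probably only some replicates passing the limit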;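 also: agonist challenge used bursicon conditioned medium at about half maximal strength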
# TROY signal inh: inhibitors of TROY-dependent NF-kB signaling. Q293 LMP1-TROYcd NF-kB luciferase reporter, 4 h. inhibition, % at 10 µM. 360,000 compounds, 0.98% hits;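 active = compounds whose plate-normalised and pattern-corrected inhibition of the luciferase reporter signal at the single screening dose is 50% or more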
# * hit, by the source's call; ? = inconclusive; nt = no result given.
SMILES,HSP90 inh,TWEAK Fn14 block,LGR2 inh,TROY signal inh
CCc1nccn1C(=O)c1cnn2c(C(F)F)cc(-c3ccccc3)nc12,0,nt,nt,nt
O=C(NC12CC3CC(CC(C3)C1)C2)c1ccco1,-3,10,-2,-3
Cc1nn2cc(-c3ccc(Cl)cc3)nc2s1,5,63*,nt,-5
O=C(CN(c1ccc(Br)cc1)S(=O)(=O)c1ccc(Cl)c([N+](=O)[O-])c1)NCCc1ccccc1,-2,-19,29,10
Cc1cc(C)c2nc(NNC(=O)c3cc(-c4cccs4)nc4ccccc34)sc2c1,5,36,0,12
O=C(/C=C/c1ccc2c(c1)OCO2)Nc1nc(-c2ccccc2)cs1,0,88*,nt,62*
CC(=O)Nc1cccc(-c2cc(NC(C)=O)c3ncc(-c4ccc(F)cc4)n3c2)c1,nt,100*,8,91*
CSCC(CO)NS(=O)(=O)c1ccc(C)cc1 (stereo not given),3,23,4,57*
CCOc1ccc(NS(=O)(=O)c2ccc(N)cc2)cc1,-1,-7,nt,-2
COc1ccc(NC(=O)N[C@@H]2CC[C@H](CC(=O)NC3CCCCC3)O[C@@H]2CO)cc1,nt,nt,0,nt
O=C1N/C(=C\c2ccccc2)c2ccccc21,2,9,nt,-33
COc1ccc(-c2cc(C(F)(F)F)nc(S(C)(=O)=O)n2)cc1,7,53*,nt,47
CC(=O)Nc1ccc(N2CCCCC2)cc1,-2,-5,nt,-2
CCCC(=O)Nc1ccc2c(c1)C(=O)N(C)[C@H]1CC[C@@H](CC(=O)NCc3ccccc3F)O[C@H]1CO2,nt,nt,11,nt
CC(C)(C)c1ccc(NC(=O)N2CCN(c3ccc([N+](=O)[O-])cn3)CC2)cc1,2,59*,6,28
Cc1ccsc1/C=N/NC(=O)Cc1ccc(Cl)cc1,8,90*,-9,-1
O=C(C[C@H]1C=C[C@@H](NC(=O)C2CCC2)[C@@H](CO)O1)NCCCN1CCOCC1,nt,nt,7,nt
O=C(C1CCCC1)N1CC2(C1)[C@H](c1ccccc1)[C@@H](CO)N2CC1CCCC1,nt,nt,-21,nt
O=C(CSCC(=O)N1CCCCC1)Nc1nc(-c2ccccc2)c(-c2ccccc2)s1,1,52*,8,8
COc1ccc(NC(=O)C2C(c3ccccc3)C2(Cl)Cl)c(OC)c1 (stereo not given),3,32,6,28
N#Cc1ccccc1CSc1ccc(-c2nc3ccccc3[nH]2)cn1,5,59*,nt,59*
COc1cc(/C=C/C(=O)c2ccc([N+](=O)[O-])o2)ccc1O,nt,97*,24,52*
CCc1nnc(NS(=O)(=O)c2ccc(N/C=C\C(=O)c3ccc(F)cc3)cc2)s1,-7,40,-23,73*
c1ccc(-c2noc(-c3cccnc3)n2)nc1,2,32,nt,-2
Cc1nc(-c2ccccc2)cn(O)c1=O,3,64*,20,6
SMILES,HSP90 inh,TWEAK Fn14 block,LGR2 inh,TROY signal inh
CN1C(=O)CSc2ccc(NC(=O)N3CCN(c4ccccn4)CC3)cc21,4,33,0,13
CCOC(=O)N1CCN(c2ncnc3c2[nH]c2ccc(F)cc23)CC1,0,38,nt,42
CC(=O)Nc1ccc(-c2nn[nH]n2)cc1,-3,3,5,1
CCOc1ccc(/C=C/C(=O)Nc2ccc(C(N)=O)cc2)cc1OC,2,-9,-2,6
CCCCCc1ccc(OCCC[n+]2ccccc2)c(CCCCC)c1,12,67*,15,47
COc1cccc2c1C1COC3C4CC(C(=O)O)C(C(C2)N13)N4C (stereo not given),nt,61*,1,30
O=C(Nc1cnc2ccccc2c1)c1ccco1,7,57*,nt,-25
COc1ccc2c3c(n(C)c2c1)[C@@H](CO)N(C(=O)Nc1ccc(F)cc1)CC31CCN(S(=O)(=O)c2cccc(C)c2)CC1,nt,nt,25,nt
CNC(=O)C[C@@H]1CC[C@@H]2[C@@H](COc3ccc(NC(=O)c4cc(C)on4)cc3C(=O)N2C)O1,nt,nt,-1,nt
COc1ccc(NC(=O)CCSc2ccc(C)cc2)cc1S(=O)(=O)Nc1ccccc1Cl,1,14,7,30
C[C@@H]1CN([C@@H](C)CO)S(=O)(=O)c2ccc(-c3ccccc3F)cc2O[C@H]1CN(C)Cc1ccncc1,nt,nt,13,nt
O=C(c1ccc(Cl)nc1)N1CCc2ccccc2C1,3,79*,11,nt
COCC(=O)Nc1ccc2c(c1)C(=O)N(C)C[C@@H](OC)[C@@H](C)CN(Cc1ccccn1)[C@@H](C)CO2,nt,nt,2,nt
